According to the supplement of paper PMC13380429:
A number with no mark means an inactive call.

tested on: Vero E6 infected with SARS-CoV-2; experiment: inhibition of SARS-CoV-2 cytopathic effect; higher = more antiviral protection, active = above 15; settings: 100 nM; 48 h

Which “inhibition of SARS-CoV-2 cytopathic effect” value (from here on “inhibition”) does the source give for `COc1nccc(-c2c(-c3ccc(F)cc3)ncn2[C@H]2CC[C@H](O)CC2)n1` here?
Its value is 3.88%.

For `C[C@]12C/C(=C/O)C(=O)C[C@@H]1CC[C@@H]1[C@@H]2CC[C@@]2(C)[C@H]1CC[C@]2(C)O` [Oxymetholone], which “inhibition” value is on record?
The value was 1.73%.

Which “inhibition” value does the source give for `Cc1cc(C)c2c(N)c(C(=O)NCc3ccc(Cl)cc3)sc2n1` here?
The value was -0.97%.

For `Cc1[nH]cnc1CN1CCc2c(c3ccccc3n2C)C1=O` [alosetron], which “inhibition” value is on record?
Its value is -3.51%.

How did the “inhibition” value turn out when `CN(C/C=C/C#CC(C)(C)C)Cc1cccc2ccccc12` [terbinafine] was run?
Its value is 8.59%.

For `C[S+]([O-])c1ccc(-c2nc(-c3ccc(F)cc3)c(-c3ccncc3)[nH]2)cc1` (stereo not given), which “inhibition” value is on record?
Its value is -1.08%.

With `CCCCOc1ccc(C(=O)CCN2CCCCC2)cc1` [dyclonine] as the compound, how does the “inhibition” value read?
The value was 3.14%.

Which “inhibition” value does the source give for `COc1cc2c(cc1OC)[C@@H]1Cc3ccc(OC)c(OC)c3CN1CC2` [rotundine] here?
The value was -1.22%.

How did the “inhibition” value turn out when `OCCNCCCOc1cccc(Cl)c1Cl` was run?
Its value is 1.26%.

With `NCCCCN(Cc1nc2ccccc2[nH]1)[C@H]1CCCc2cccnc21` as the compound, how does the “inhibition” value read?
The value was 0.37%.

With `O=C(O)C1(C(=O)O)CCC1.[NH2-].[NH2-].[Pt+2]` [carboplatin] as the compound, how does the “inhibition” value read?
Its value is 4.49%.

Which “inhibition” value does the source give for `Cc1ccc(O)c([C@H](CCN(C(C)C)C(C)C)c2ccccc2)c1` [tolterodine] here?
Its value is 1.96%.

How did the “inhibition” value turn out when `O=C(O)CNC(=O)c1ccccc1I` [2-iodohippuric-acid] was run?
The value was 0.05%.

With `C[C@@H](NC(=O)c1ncnc(N)c1Cl)c1ncc(C(=O)Nc2cc(C(F)(F)F)c(Cl)cn2)s1` as the compound, how does the “inhibition” value read?
The value was 4.35%.

With `C[C@@H](CN(C)C)CN1c2ccccc2Sc2ccccc21` (racemic) [alimemazine] as the compound, how does the “inhibition” value read?
The value was -1.76%.

For `CC1=C(CC(=O)O)c2cc(F)ccc2/C1=C\c1ccc([S+](C)[O-])cc1` (stereo not given) [sulindac], which “inhibition” value is on record?
The value was -1.46%.

For `NCCNCCNCCN` [trientine], which “inhibition” value is on record?
The value was 1.04%.

For `Oc1c(I)cc(Cl)c2cccnc12` [clioquinol], which “inhibition” value is on record?
Its value is -4.78%.

For `O=C(NNC(=O)c1ccc(CNS(=O)(=O)c2ccc(F)c(Cl)c2)cc1)c1ccccc1`, which “inhibition” value is on record?
Its value is 3.13%.

With `CC1=C(/C=C/C(C)=C/C=C/C(C)=C/CO)C(C)(C)CCC1` [retinol] as the compound, how does the “inhibition” value read?
The value was 0.03%.

For `CN(C)CCC(c1ccc(Br)cc1)c1ccccn1` (stereo not given) [brompheniramine], which “inhibition” value is on record?
Its value is -3.1%.

How did the “inhibition” value turn out when `COc1ccc(-c2c(C)c(C(=O)NN3CCCCC3)nn2-c2ccc(Cl)cc2Cl)cc1` was run?
Its value is -5.55%.

`CN(C[C@@H]1COCCO1)S(=O)(=O)Nc1ccc2ccc3ncc(-c4cnn(C)c4)cc3c(=O)c2c1` was tested. Which “inhibition” value did it give?
Its value is -0.46%.

`OCCNC1CCCc2c1[nH]c1ccc(-c3ccccc3)cc21` (stereo not given) [casin] was tested. Which “inhibition” value did it give?
The value was 1.22%.

How did the “inhibition” value turn out when `CCCCCCCN(CC)CCC[C@@H](O)c1ccc(NS(C)(=O)=O)cc1` (racemic) [ibutilide] was run?
Its value is -2.19%.

`NCCCCN` [putrescine] was tested. Which “inhibition” value did it give?
Its value is -0.12%.

For `C=CC(=O)Nc1cccc(C)c1Nc1ncc2cc(-c3c(Cl)c(OC)cc(OC)c3Cl)ccc2n1`, which “inhibition” value is on record?
Its value is -0.76%.

`CN1C[C@@H](NS(=O)(=O)N(C)C)C[C@@H]2c3cccc4c3c(cn4C)C[C@H]21` [mesulergine] was tested. Which “inhibition” value did it give?
Its value is 0.56%.

Which “inhibition” value does the source give for `CCn1cc(C(=O)O)c(=O)c2cnc(N3CCCC3)nc21` [piromidic-acid] here?
The value was 0.19%.

How did the “inhibition” value turn out when `O=S(=O)(/N=C/c1c(O)ccc2ccccc12)c1cccs1` was run?
The value was 1.59%.

Which “inhibition” value does the source give for `NS(=O)(=O)Cc1noc2ccccc12` [zonisamide] here?
Its value is -0.76%.

How did the “inhibition” value turn out when `CN(C(=O)Cc1ccccc1)[C@H](CN1CCCC1)c1ccccc1` was run?
The value was 0.52%.

With `CC(=O)NCCCOc1ccc(C(=O)N2CCC(N3C(=O)CCc4ccccc43)CC2)cc1` as the compound, how does the “inhibition” value read?
The value was 0.95%.

`O=[N+]([O-])c1cncn1CCN1CCOCC1` [nimorazole] was tested. Which “inhibition” value did it give?
The value was 0.99%.

Which “inhibition” value does the source give for `C=CCc1ccc(O)c(-c2cc(CC=C)ccc2O)c1` [magnolol] here?
The value was 1.32%.

Which “inhibition” value does the source give for `c1ccc2sc(SNC3CCCCC3)nc2c1` [N-cyclohexyl-2-benzothiazolesulfenamide] here?
Its value is -0.9%.

How did the “inhibition” value turn out when `CCC[C@@H]1C[C@@H](C(=O)N[C@@H]([C@H]2O[C@H](SC)[C@H](O)[C@@H](O)[C@H]2O)[C@H](C)Cl)N(C)C1` was run?
Its value is -0.83%.

`CC(C)Oc1ccc(-c2nn([C@@H](C)c3oc4ccc(F)cc4c(=O)c3-c3cccc(F)c3)c3ncnc(N)c23)cc1F` was tested. Which “inhibition” value did it give?
The value was 0.14%.

With `CC(C)[C@@H](C)/C=C/[C@@H](C)[C@H]1CC[C@H]2/C(=C/C=C3\C[C@@H](O)CC[C@@H]3C)CCC[C@]12C` [dihydrotachysterol] as the compound, how does the “inhibition” value read?
Its value is -1.39%.

How did the “inhibition” value turn out when `C=Cc1c(C)c2cc3nc(c(CC(=O)O)c4[n-]c(cc5nc(cc1[n-]2)C(C)=C5CC)c(C)c4C(=O)O)[C@@H](CCC(=O)O)[C@@H]3C.[Cu+2]` [chlorophyllin-copper] was run?
The value was -1.68%.
